# Reference: PMC5540273 (PLoS ONE, 2017)
# Several values for one entry are separate records, joined by “and”; a condition that tells them apart may be missing. Equal entries are not always repeated. Where two headings read alike, the source gives them in different places.
# Experiments:
# [1] = test system: PHKG1; settings: concentration: 1 μM, replicates: in singlicate; n = 1
# [2] = test system: PHKG2; settings: n = 1
# [3] = test system: PIK3C2B; settings: n = 1
# [4] = test system: PIK3C2G; settings: concentration: 1 μM, replicates: in singlicate; n = 1
# [5] = test system: PIK3CA; settings: concentration: 1 μM, replicates: in singlicate; n = 1
# [6] = test system: PIK3CB; settings: n = 1
# [7] = test system: PIK3CD; settings: n = 1
# [8] = test system: PIK3CG; settings: n = 1
# [9] = test system: T1, PIK4CB; settings: n = 1
# T1 construct: gene PI4KB
# [10] = test system: PIKFYVE; settings: concentration: 1 μM, replicates: in singlicate; n = 1
# [11] = test system: PIM1; settings: n = 1
# [12] = test system: PIM2; settings: concentration: 1 μM, replicates: in singlicate; n = 1
# [13] = test system: PIM3; settings: n = 1
# [14] = test system: PIP5K1A; settings: concentration: 1 μM, replicates: in singlicate; n = 1
# [15] = test system: PIP5K1C; settings: n = 1
# [16] = test system: PIP5K2B; settings: n = 1
# [17] = test system: T2, PIP5K2C; settings: n = 1
# T2 construct: gene PIP4K2C
# [18] = test system: T3, PKAC-alpha; settings: n = 1
# T3 construct: gene PRKACA
# [19] = test system: T4, PKAC-beta; settings: n = 1
# T4 construct: gene PRKACB
# [20] = test system: PKMYT1; settings: n = 1
# [21] = concentration: 1 μM, replicates: in singlicate
# [22] = concentration: 1 μM,replicates: in singlicate, 1 µM
# 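Further: KINOMEscan kinase panel screen.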
smiles,measurement,setting,value
COC(=O)c1c(-c2ccccc2)c2cc(OC)ccc2c(=O)n1Cc1ccccc1,%Inh,[1],7%
same,%Inh,[2]; [21],31%
same,%Inh,[3]; [21],0%
same,%Inh,[4],0%
same,%Inh,[5],3%
same,%Inh,[6]; [21],14%
same,%Inh,[7]; [21],5%
same,%Inh,[8]; [21],0%
same,%Inh,[9]; [21],0%
same,%Inh,[10],13%
same,%Inh,[11]; [21],18%
same,%Inh,[12],2%
same,%Inh,[13]; [21],20%
same,%Inh,[14],16%
same,%Inh,[15]; [21],14%
same,%Inh,[16]; [21],38%
same,%Inh,[17]; [21],0%
same,%Inh,[18]; [21],21%
same,%Inh,[19]; [21],0%
same,%Inh,[20]; [21],2%
O=C(Nc1ccccc1)Nc1cccc(Oc2ccc3nccn3n2)c1,%Inh,[1],0%
same,%Inh,[2]; [21],9%
same,%Inh,[3]; [21],0%
same,%Inh,[4],0%
same,%Inh,[5],0%
same,%Inh,[6]; [21],0%
same,%Inh,[7]; [21],14%
same,%Inh,[8]; [21],6%
same,%Inh,[9]; [21],0%
same,%Inh,[10],0%
same,%Inh,[11]; [21],0%
same,%Inh,[12],2%
same,%Inh,[13]; [21],0%
same,%Inh,[14],9%
same,%Inh,[15]; [21],49%
same,%Inh,[16]; [21],15%
same,%Inh,[17]; [21],48%
same,%Inh,[18]; [21],48%
same,%Inh,[19]; [21],70%
same,%Inh,[20]; [21],0%
CSc1nn2c(=O)cc(N3CCOCC3)nc2n1Cc1cccc(C(F)(F)F)c1C [GSK2363608],%Inh,[1],0%
same,%Inh,[2]; [22],5% and 0%
same,%Inh,[3]; [22],25% and 20%
same,%Inh,[4],0%
same,%Inh,[5],9%
same,%Inh,[6]; [22],97% and 100%
same,%Inh,[7]; 1 µM,94.4% and 94.3%
same,%Inh,[8]; [22],17% and 16%
same,%Inh,[9]; [22],14% and 4%
same,%Inh,[10],0%
same,%Inh,[11]; [22],0% and 34%
same,%Inh,[12],0%
same,%Inh,[13]; [22],0% and 27%
same,%Inh,[14],0%
same,%Inh,[15]; [22],30% and 0%
same,%Inh,[16]; [22],1% and 4%
same,%Inh,[17]; [22],6% and 8%
same,%Inh,[18]; [22],50% and 0%
same,%Inh,[19]; [22],64% and 0%
same,%Inh,[20]; [22],13% and 19%
C[C@@H]1CCCCN1c1cc(-c2ccc3c(N)n[nH]c3c2)nc(N)n1 [GSK2258759],%Inh,[1],0%
same,%Inh,[2]; [21],0%
same,%Inh,[3]; [21],0%
same,%Inh,[4],0%
same,%Inh,[5],0%
same,%Inh,[6]; [21],0%
same,%Inh,[7]; [21],0%
same,%Inh,[8]; [21],0%
same,%Inh,[9]; [21],0%
same,%Inh,[10],7%
same,%Inh,[11]; [21],0%
same,%Inh,[12],0%
same,%Inh,[13]; [21],7%
same,%Inh,[14],0%
same,%Inh,[15]; [21],44%
same,%Inh,[16]; [21],4%
same,%Inh,[17]; [21],0%
same,%Inh,[18]; [21],0%
same,%Inh,[19]; [21],0%
same,%Inh,[20]; [21],2%
CCn1c(-c2ccccn2)nc2cnccc21 [SB-736398],%Inh,[1],0%
same,%Inh,[2]; [21],0%
same,%Inh,[3]; [21],0%
same,%Inh,[4],0%
same,%Inh,[5],0%
same,%Inh,[6]; [21],18%
same,%Inh,[7]; [21],5%
same,%Inh,[8]; [21],0%
same,%Inh,[9]; [21],0%
same,%Inh,[10],32%
same,%Inh,[11]; [21],0%
same,%Inh,[12],0%
same,%Inh,[13]; [21],0%
same,%Inh,[14],6%
same,%Inh,[15]; [21],34%
same,%Inh,[16]; [21],7%
same,%Inh,[17]; [21],32%
same,%Inh,[18]; [21],92.9%
same,%Inh,[19]; [21],6%
same,%Inh,[20]; [21],0%
Cc1ccc(NC(=O)Nc2cc(C(C)(C)C)nn2-c2ccccc2)cc1 [GSK1014915],%Inh,[1],4%
same,%Inh,[2]; [21],0%
same,%Inh,[3]; [21],0%
same,%Inh,[4],0%
same,%Inh,[5],0%
same,%Inh,[6]; [21],0%
same,%Inh,[7]; [21],0%
same,%Inh,[8]; [21],0%
same,%Inh,[9]; [21],4%
same,%Inh,[10],0%
same,%Inh,[11]; [21],0%
same,%Inh,[12],0%
same,%Inh,[13]; [21],0%
same,%Inh,[14],0%
same,%Inh,[15]; [21],29%
same,%Inh,[16]; [21],12%
same,%Inh,[17]; [21],3%
same,%Inh,[18]; [21],0%
same,%Inh,[19]; [21],0%
same,%Inh,[20]; [21],14%
Cc1ccc(NC(=O)Nc2cccc(Cl)c2)cc1-c1ccc(C(=O)Nc2ccncc2)cc1 [GSK1398468],%Inh,[1],0%
same,%Inh,[2]; [21],11%
same,%Inh,[3]; [21],0%
same,%Inh,[4],0%
same,%Inh,[5],8%
same,%Inh,[6]; [21],0%
same,%Inh,[7]; [21],0%
same,%Inh,[8]; [21],0%
same,%Inh,[9]; [21],0%
same,%Inh,[10],2%
same,%Inh,[11]; [21],15%
same,%Inh,[12],0%
same,%Inh,[13]; [21],0%
same,%Inh,[14],0%
same,%Inh,[15]; [21],33%
same,%Inh,[16]; [21],0%
same,%Inh,[17]; [21],28%
same,%Inh,[18]; [21],0%
same,%Inh,[19]; [21],4%
same,%Inh,[20]; [21],0%
Cc1cc(NCC(c2ccccc2)c2ccccc2)nc(NCc2ccc(C(F)(F)F)cc2)n1 [GW497681],%Inh,[1],0%
same,%Inh,[2]; [21],0%
same,%Inh,[3]; [21],0%
same,%Inh,[4],0%
same,%Inh,[5],0%
same,%Inh,[6]; [21],0%
same,%Inh,[7]; [21],0%
same,%Inh,[8]; [21],0%
same,%Inh,[9]; [21],0%
same,%Inh,[10],0%
same,%Inh,[11]; [21],12%
same,%Inh,[12],0%
same,%Inh,[13]; [21],0%
same,%Inh,[14],0%
same,%Inh,[15]; [21],53%
same,%Inh,[16]; [21],8%
same,%Inh,[17]; [21],0%
same,%Inh,[18]; [21],0%
same,%Inh,[19]; [21],0%
same,%Inh,[20]; [21],0%
CN1C(=O)C(Nc2ccc(Cl)c(C(=O)O)c2)=C(c2ccc(Cl)cc2)C1=O [SB-404290],%Inh,[1],0%
same,%Inh,[2]; [21],0%
same,%Inh,[3]; [21],34%
same,%Inh,[4],20%
same,%Inh,[5],7%
same,%Inh,[6]; [21],0%
same,%Inh,[7]; [21],0%
same,%Inh,[8]; [21],23%
same,%Inh,[9]; [21],16%
same,%Inh,[10],13%
same,%Inh,[11]; [21],0%
same,%Inh,[12],0%
same,%Inh,[13]; [21],0%
same,%Inh,[14],11%
same,%Inh,[15]; [21],0%
same,%Inh,[16]; [21],0%
same,%Inh,[17]; [21],0%
same,%Inh,[18]; [21],0%
same,%Inh,[19]; [21],4%
same,%Inh,[20]; [21],0%
COc1cccc(NC(=O)NC2CCN(c3ccnc(Nc4ccc(F)cc4)n3)C2)c1 (centres unmarked) [GSK1379721],%Inh,[1],0%
same,%Inh,[2]; [21],0%
same,%Inh,[3]; [21],11%
same,%Inh,[4],0%
same,%Inh,[5],3%
same,%Inh,[6]; [21],0%
same,%Inh,[7]; [21],0%
same,%Inh,[8]; [21],13%
same,%Inh,[9]; [21],0%
same,%Inh,[10],31%
same,%Inh,[11]; [21],9%
same,%Inh,[12],0%
same,%Inh,[13]; [21],0%
same,%Inh,[14],38%
same,%Inh,[15]; [21],59%
same,%Inh,[16]; [21],0%
same,%Inh,[17]; [21],0%
same,%Inh,[18]; [21],0%
same,%Inh,[19]; [21],0%
same,%Inh,[20]; [21],0%
